This note sets out measurements from PubChem BioAssay (EPA / NIEHS).

“And” between values parts separate entries of the source, which are not always exact repeats. Equal entries are not always repeated. Results filed as inconclusive are left out. A structure can be active in one record and inactive in another. The source made the active and inactive calls. Rule for the calls, unless noted: active = hit-call score of the fitted dose curve at least 0.9, where 1 is the maximum; inactive = score below 0.9.

Read-out in assay [1]: Interleukin-8 (IL8), CXCL8 (gene 3576)
Description: BSK_3C_IL8: BioMAP Diversity Plus: 3C Assay for Interleukin-8 (IL8) Biomarker Activity (AID 2283020). The conditions noted are these: primary human endothelial cells (HUVEC); actives raise or lower the signal. An outline of the steps:
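ELISA read-out of IL-8 from human umbilical vein endothelium, measured 24 h after chemical dosing. Activity is expressed relative to DMSO negative control, with both increases and decreases fitted.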

Read-out in assay [2]: Monokine induced gamma interferon (MIG), CXCL9 (gene 4283)
Description: BSK_3C_MIG: BioMAP Diversity Plus: 3C Assay for Monokine induced gamma interferon (MIG) Biomarker Activity (AID 2283021).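 For AC50: MIG protein level measured by immunoassay in the treated endothelial cultures.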 Particulars: primary human endothelial cells (HUVEC); actives raise or lower the signal. In short, it runs like this:
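Read-out is ELISA detection of MIG on human umbilical vein endothelial cells, taken 24 h after dosing. Gain or loss of signal was scored relative to DMSO controls using bidirectional curve fitting.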

Assay [3] addresses human Vitamin D Receptor (VDR), VDR (gene 7421) (UniProt P11473). As to the kind of experiment: ATG_VDR_TRANS: Attagene TRANS-FACTORIAL HepG2 Assay for human Vitamin D Receptor (VDR) (AID 2283022; active = hit-call score of the fitted dose curve at least 0.9, where 1 is the maximum). In short, it runs like this: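 HepG2 cells were transiently transfected with GAL4-UAS reporter units and a chimeric VDR-Gal4 construct, then dosed for 24 hours. Reporter mRNA was quantified by RT-PCR, fluorescent labeling, HpaI digestion and capillary electrophoresis; gain of signal analysed vs DMSO.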

The nature of assay [4]: BSK_3C_SRB: Viability Assessment in the BioMAP Diversity Plus: 3C Assay (AID 2283023).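 Note: fitted both ways against DMSO so a hit may be signal rise or drop.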 The conditions noted are these: primary human endothelial cells (HUVEC). An outline of the steps: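 Human umbilical vein endothelial cells in the 3C system, treated 24 h. Total protein measured by 0.1% sulforhodamine B staining after 10% TCA fixation, read at 560 nm; bidirectional fit versus DMSO.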

Read-out in assay [5]: Matrix Metallopeptidase 1 (MMP1), MMP1 (gene 4312)
Description: BSK_BE3C_MMP1: BioMAP Diversity Plus: BE3C Assay for Matrix Metallopeptidase 1 (MMP1) Biomarker Activity (AID 2283024). The conditions noted are these: primary human bronchial epithelial cells; actives raise or lower the signal. In short, it runs like this: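 Human bronchial epithelial cells (BE3C system) exposed to compound for 24 h; MMP1 then quantified by ELISA. Activity was fitted in both directions relative to DMSO.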

Assay [6] can be described thus: BSK_3C_Vis: BioMAP Diversity Plus: 3C Assay for Morphology Visualization (AID 2283025).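 For AC50: light microscopy image of cell morphology used as background control.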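 Note: fitted both ways so gain or loss versus DMSO counts.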 Particulars: primary human endothelial cells (HUVEC). An outline of the steps:
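Chemicals were added to primary human umbilical vein endothelium, cells were incubated 24 h, and morphology was then visualized by light microscopy. Gain or loss of signal was fitted bidirectionally relative to DMSO.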

Read-out in assay [7]: Pselectin, SELP (gene 6403)
Description: BSK_4H_Pselectin: BioMAP Diversity Plus: 4H Assay for Pselectin Biomarker Activity (AID 2283026). The conditions noted are these: primary human endothelial cells (HUVEC); actives raise or lower the signal. An outline of the steps:
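ELISA read-out of P-selectin on human umbilical vein endothelium after 24 h of dosing. Values derive from bidirectional fitting relative to DMSO. Parallel SRB protein staining flagged overt cytotoxicity.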

Assay [8] can be described thus: BSK_4H_SRB: Viability Assessment in the BioMAP Diversity Plus: 4H Assay (AID 2283027).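 For AC50: curves fitted both ways versus DMSO so AC50 may be loss or gain.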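 Note: cells exposed to compound for 24 h before staining.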 Particulars: primary human endothelial cells (HUVEC). In short, it runs like this:
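Human umbilical vein endothelial cells, 24 h after chemical dosing; total protein measured by 0.1% sulforhodamine B staining after 10% TCA fixation, read at 560 nm. Bidirectional fitting against DMSO.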

Assay [9] in a line: BSK_BE3C_SRB: Viability Assessment in the BioMAP Diversity Plus: BE3C Assay (AID 2283028).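 For AC50: fitted both ways so AC50 may mark signal gain or loss versus DMSO.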 Particulars: primary human bronchial epithelial cells. In short, it runs like this:
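Human bronchial epithelial primary cells in confluent culture, 24 h after chemical dosing; total protein by 0.1% SRB staining after 10% TCA fixation, read at 560 nm. Bidirectional fitting versus DMSO baseline.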

Read-out in assay [10]: Urokinase-type plasminogen activator receptor (uPAR), PLAUR (gene 5329)
Description: BSK_4H_uPAR: BioMAP Diversity Plus: 4H Assay for Urokinase-type plasminogen activator receptor (uPAR) Biomarker Activity (AID 2283030). The conditions noted are these: primary human endothelial cells (HUVEC); actives raise or lower the signal. In short, it runs like this:
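Human umbilical vein endothelial cells in the 4H system, 24 h after chemical dosing. Cell-surface uPAR measured by ELISA, fitted in both directions versus DMSO; cytotoxicity checked by SRB total protein in parallel cultures.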

Read-out in assay [11]: Vascular endothelial growth factor receptor 2 (Homo sapiens) (UniProt P35968)
Description: BSK_4H_VEGFRII: BioMAP Diversity Plus: 4H Assay for Vascular endothelial growth factor receptor 2 (VEGFR2) Biomarker Activity (AID 2283031).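 For AC50: cell-surface VEGFR2 protein level quantified by ELISA.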 Particulars: primary human endothelial cells (HUVEC); actives raise or lower the signal. An outline of the steps:
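Primary human umbilical vein endothelial cells (4H system), 24 h exposure; cell-surface VEGFR2 measured by ELISA. Bidirectional fitting versus DMSO; cytotoxicity checked in parallel by SRB total-protein staining.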

Read-out in assay [12]: Human Leukocyte Antigen - DR isotype (HLADR), HLA-DRA (gene 3122)
As to the kind of experiment: BSK_BE3C_HLADR: BioMAP Diversity Plus: BE3C Assay for Human Leukocyte Antigen - DR isotype (HLADR) Biomarker Activity (AID 2283032). Particulars: primary human bronchial epithelial cells; actives raise or lower the signal. In short, it runs like this:
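ELISA read-out of HLA-DR on human lung bronchial epithelial primary cells, measured 24 h post-dosing. Both increases and decreases were scored relative to DMSO vehicle.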

Read-out in assay [13]: Vascular cell adhesion molecule 1 (VCAM1), VCAM1 (gene 7412)
As to the kind of experiment: BSK_4H_VCAM1: BioMAP Diversity Plus: 4H Assay for Vascular cell adhesion molecule 1 (VCAM1) Biomarker Activity (AID 2283033).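 For outcome: cell-surface VCAM-1 protein measured by ELISA.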 Particulars: primary human endothelial cells (HUVEC); actives raise or lower the signal. In short, it runs like this: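 ELISA read-out of VCAM-1 on human umbilical vein endothelium 24 hours after chemical dosing; gain or loss of signal was fitted relative to DMSO, with sulforhodamine B staining of parallel cultures flagging overt cytotoxicity.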

Read-out in assay [14]: Interferon-gamma inducible Protein 10 (IP10), CXCL10 (gene 3627)
Description: BSK_BE3C_IP10: BioMAP Diversity Plus: BE3C Assay for Interferon-gamma inducible Protein 10 (IP10) Biomarker Activity (AID 2283034). The conditions noted are these: primary human bronchial epithelial cells; actives raise or lower the signal. An outline of the steps:
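Chemical is dosed onto human lung bronchial epithelial primary cells, cultures are incubated 24 h, and IP-10 is then quantified by ELISA. Gain or loss of signal is fitted in both directions relative to DMSO.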

Read-out in assay [15]: Monokine induced gamma interferon (MIG), CXCL9 (gene 4283)
Description: BSK_BE3C_MIG: BioMAP Diversity Plus: BE3C Assay for Monokine induced gamma interferon (MIG) Biomarker Activity (AID 2283035). Particulars: primary human bronchial epithelial cells; actives raise or lower the signal. In short, it runs like this: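 Primary human bronchial epithelial cells treated for 24 h; MIG levels measured by ELISA, fitted bidirectionally versus DMSO. Parallel SRB total-protein staining assessed cytotoxicity.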

Read-out in assay [16]: Transforming growth factor beta 1 (TGFb1), TGFB1 (gene 7040)
As to the kind of experiment: BSK_BE3C_TGFb1: BioMAP Diversity Plus: BE3C Assay for Transforming growth factor beta 1 (TGFb1) Biomarker Activity (AID 2283036;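 note: TGF-b1 protein level measured by ELISA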). Particulars: primary human bronchial epithelial cells; actives raise or lower the signal. An outline of the steps:
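Primary human lung bronchial epithelial cells; compound exposure 24 h; TGF-b1 by ELISA; bidirectional fit, DMSO baseline. Parallel SRB total-protein staining for cytotoxicity.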

Read-out in assay [17]: Plasminogen activator inhibitor-1 (PAI1), SERPINE1 (gene 5054)
Description: BSK_BE3C_PAI1: BioMAP Diversity Plus: BE3C Assay for Plasminogen activator inhibitor-1 (PAI1) Biomarker Activity (AID 2283037). Particulars: primary human bronchial epithelial cells; actives raise or lower the signal. In short, it runs like this:
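Primary human lung bronchial epithelial cells; chemical dosing; 24 h; PAI-1 measured by ELISA; bidirectional fit referenced to DMSO as negative control.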

Read-out in assay [18]: urokinase plasminogen activator (uPA), PLAU (gene 5328)
As to the kind of experiment: BSK_BE3C_uPA: BioMAP Diversity Plus: BE3C Assay for urokinase plasminogen activator (uPA) Biomarker Activity (AID 2283038).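 Note: uPA protein level quantified by ELISA in cell cultures; uPA read one day after compound addition.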 Particulars: primary human bronchial epithelial cells; actives raise or lower the signal. In short, it runs like this: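 Primary human bronchial epithelial cells, uPA measured by ELISA 24 h after dosing. Bidirectional change relative to DMSO; cytotoxicity checked in parallel cultures by sulforhodamine B total-protein staining.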

Read-out in assay [19]: Urokinase-type plasminogen activator receptor (uPAR), PLAUR (gene 5329)
As to the kind of experiment: BSK_BE3C_uPAR: BioMAP Diversity Plus: BE3C Assay for Urokinase-type plasminogen activator receptor (uPAR) Biomarker Activity (AID 2283039).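 For outcome: cells exposed to compound for one day before measurement.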 Particulars: primary human bronchial epithelial cells; actives raise or lower the signal. An outline of the steps: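 Human bronchial epithelial primary cells; chemical exposure 24 h; uPAR by ELISA; bidirectional fit vs DMSO control.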

Read-out in assay [20]: Thrombomodulin, THBD (gene 7056)
As to the kind of experiment: BSK_3C_Thrombomodulin: BioMAP Diversity Plus: 3C Assay for Thrombomodulin Biomarker Activity (AID 2283029). The conditions noted are these: primary human endothelial cells (HUVEC); actives raise or lower the signal. An outline of the steps:
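Read-out is ELISA of thrombomodulin on human umbilical vein endothelium 24 h after chemical dosing. Gain or loss of signal is scored relative to DMSO. Overt cytotoxicity is checked in parallel cultures by sulforhodamine B staining.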

human Vitamin D Receptor (VDR), VDR (gene 7421), sequence (P11473 whole entry, looked up, the tested form may be a part): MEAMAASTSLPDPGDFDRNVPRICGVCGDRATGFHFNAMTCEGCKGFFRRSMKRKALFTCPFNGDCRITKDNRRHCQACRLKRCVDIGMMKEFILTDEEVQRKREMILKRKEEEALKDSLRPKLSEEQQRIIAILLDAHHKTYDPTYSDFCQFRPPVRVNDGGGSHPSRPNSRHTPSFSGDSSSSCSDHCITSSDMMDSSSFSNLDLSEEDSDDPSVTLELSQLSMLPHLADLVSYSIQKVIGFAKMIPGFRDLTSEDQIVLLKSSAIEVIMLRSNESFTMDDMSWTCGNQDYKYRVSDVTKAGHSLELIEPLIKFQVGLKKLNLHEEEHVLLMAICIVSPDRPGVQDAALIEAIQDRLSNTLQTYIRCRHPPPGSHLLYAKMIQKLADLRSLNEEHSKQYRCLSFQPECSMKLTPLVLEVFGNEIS

Turning to `CC(CCl)OP(=O)(OC(C)CCl)OC(C)CCl` (configuration not stated), the result in [1], in assay [2], in assay [3], in [4], in assay [5] and in [6] was inactive. For the same compound, the outcome in assay [7], in [8], in assay [9], in assay [10], in [11] and in assay [12] was inactive. Further, the result in assay [13], in assay [14], in assay [15], in assay [16], in [17] and in assay [18] was inactive. Also, in assay [19], the outcome was inactive.

Consider `OCC(F)(F)C(F)(F)C(F)(F)C(F)(F)C(F)(F)C(F)(F)F`, for which the outcome in assay [1], in [2], in [3], in assay [4], in assay [5] and in assay [7] was inactive. In addition, the result in assay [8], in [9], in assay [20], in [10], in [11] and in assay [12] was inactive. Besides, the outcome in assay [13], in assay [17] and in assay [19] was inactive. In addition, the AC50 in assay [4] was 58.5 µM (active); in assay [7], 43.6 µM (active); in assay [10], 47.8 µM (active); in assay [12] it was 41.7 µM (active); in [15] it was 45.1 µM (active) and 54.8 µM (active).

For `CC(=O)Nc1ccc(N=Nc2cc(C)ccc2O)cc1`, the result in assay [1], in [2], in [3], in [4], in [8] and in assay [9] was inactive. Moreover, the result in assay [10], in [11], in [12], in assay [13], in assay [15] and in [16] was inactive. Moreover, the result in assay [17] and in assay [18] was inactive. In addition, the half-maximal activity concentration (AC50) is 24.7 µM (active) in assay [5], 39.6 µM (active) in assay [6], 15.2 µM (active) in assay [7] and 7.5 µM (active) in assay [20].

On to `OCCCC(F)(F)C(F)(F)C(F)(F)C(F)(F)C(F)(F)C(F)(F)C(F)(F)F`, for which the half-maximal activity concentration (AC50) in assay [1] was 44.9 µM (active) and 47.6 µM (active); in assay [2] it was 49.2 µM (active) and 43.7 µM (active); in assay [4] it was 32.6 µM (active) and 45.2 µM (active); in [5], 49.7 µM (active) and 48.3 µM (active); in assay [7] it was 41.8 µM (active); in assay [8], 49.4 µM (active) and 48.3 µM (active). Further, the AC50 in [9] was 49.1 µM (active) and 52.5 µM (active); in assay [10], 51.2 µM (active) and 47.3 µM (active); in assay [11] it was 44.6 µM (active) and 45.4 µM (active); in assay [12], 50.4 µM (active) and 45.9 µM (active); in assay [13], 46.4 µM (active) and 48.6 µM (active); in assay [15] it was 49.6 µM (active) and 55.7 µM (active). The AC50 is 47.1 µM (active) and 30 µM (active) in [17]; 52.4 µM (active) and 47.2 µM (active) in assay [19]. The compound was classed as inactive in assay [3], in assay [7] and in assay [20].

In the case of `FC(F)(Br)C(F)(F)C(F)(F)C(F)(F)C(F)(F)C(F)(F)Br`, the result in [1], in [2], in assay [3], in assay [4], in assay [5] and in assay [7] was inactive. For the same compound, the result in [8], in assay [9], in [20], in assay [10], in [11] and in assay [12] was inactive. Also, the outcome in [13], in [14], in [15] and in assay [17] was inactive.

Take `O=C(O)C=C(C(F)(F)F)C(F)(F)F`: the outcome in assay [1], in assay [2], in assay [3], in assay [4], in [5] and in assay [8] was inactive. The outcome in assay [9], in assay [20], in assay [10], in assay [11], in assay [12] and in assay [15] was inactive. Also, the outcome in [17], in assay [18] and in assay [19] was inactive. Further, the AC50 in assay [7] is 22.4 µM (active) and 21.1 µM (active); in [13], 15.2 µM (active) and 5.95 µM (active).

Usually AC50 stands for the midpoint of the concentration-response curve, whichever way the signal moves.
